About 4,000 (25%) of roughly 16,000 compounds were called active. Inconclusive results (about 26%) are left out. The list is a sample of the results. Unmarked numbers belong to inactive results. Calls follow the shape of the dose curve; as a rule, active = well fitted curve in the direction sought with a large enough effect; inconclusive = small, poorly fitted or top-dose-only effect, or effect the other way; inactive = no such curve, though single readings can be large or run the other way.
% is scaled to controls: 0 for no effect and ±100 for the full control effect.

The target of the assay is Cytochrome P450 2C9 (Homo sapiens) (UniProt P11712). Briefly: Cytochrome panel assay with activity outcomes. Conditions: recombinant CYP, pro-luciferin dealkylation, luminescence, p450-cyp2c9; series mostly up to 57.1 µM.
Chain of Cytochrome P450 2C9 (Homo sapiens) (P11712 whole entry, looked up): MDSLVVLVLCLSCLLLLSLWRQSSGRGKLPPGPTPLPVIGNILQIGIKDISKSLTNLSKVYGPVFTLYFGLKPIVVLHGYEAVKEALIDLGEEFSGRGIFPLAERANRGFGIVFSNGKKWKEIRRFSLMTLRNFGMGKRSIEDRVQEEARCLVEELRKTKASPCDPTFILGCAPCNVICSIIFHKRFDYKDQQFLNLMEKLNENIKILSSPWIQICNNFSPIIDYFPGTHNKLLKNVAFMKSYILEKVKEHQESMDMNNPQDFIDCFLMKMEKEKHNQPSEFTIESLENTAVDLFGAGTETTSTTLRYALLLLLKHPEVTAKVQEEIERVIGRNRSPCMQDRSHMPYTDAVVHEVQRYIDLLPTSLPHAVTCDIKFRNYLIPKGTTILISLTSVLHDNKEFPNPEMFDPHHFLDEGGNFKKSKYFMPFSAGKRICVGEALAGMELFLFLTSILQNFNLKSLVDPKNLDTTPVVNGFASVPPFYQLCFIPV
With `NC(=NCc1ccc(Cl)cc1)SCCCc1cnc[nH]1`, the AC50 (usually the concentration at which the activity in the assay is half-maximal) was 12.6 µM (active).
For `O=C(O)C[C@H]1NCc2cc3ccccc3nc21`, the activity, negative = inhibition is -0.422% [at 11.4 µM].
Consider `NCCc1c[nH]c2ccc(C(N)=O)cc12`, for which the activity, negative = inhibition entry is “inactive”.
Same read-out and setting: in the case of `C[C@@]12CC[C@H]3[C@@H](CC=C4C[C@H](OS(=O)(=O)O)CC[C@]43C)[C@H]1CCC2=O` it was “inactive”; in that of `Oc1ccc2c3c1O[C@H]1c4oc5ccccc5c4C[C@]4(O)[C@H](C2)N(CC2CC2)CC[C@@]314`, “inactive”.
The same measure, in the same setting: in the case of `c1ccc(N2CC3(CCNCC3)C2)cc1` it was “inactive”.
Still for that read-out and setting: then `CC(C)CNCCc1ccccn1`, with -0.994% [at 11.4 µM].
As for `O=C(O)[C@@H](O)[C@@H](O)[C@@H]1[O][Sb][O][C@@H]1CO`, the activity, negative = inhibition is 5.16% [at 11.4 µM].
Still for that read-out and setting: in the case of `C[C@]12N[C@H](Cc3ccccc31)c1ccccc12` it was “inactive”.
The same measure, in the same setting: in the case of `C=C1C/C(=C\C)C(=O)O[C@@H]2CCN3CC=C(COC(=O)[C@@]1(C)O)[C@H]23` it was “inactive”; in that of `CC[N@+]1(C)CCC[C@@H](OC(=O)C(O)(c2ccccc2)c2ccccc2)C1`, -7.68% [at 25.6 µM].
Same read-out and setting: then `O=[N+]([O-])O[C@H]1CO[C@H]2[C@H]1OC[C@@H]2O[N+](=O)[O-]`, with “inactive”.
Consider `CCCCC/C=C\C/C=C\C/C=C\C/C=C\CCCC(=O)Nc1ccc(O)cc1`, for which the AC50 is 5.01 µM (active).
In the case of `CC(C)CNC(=S)NC1CC2CCCC(C1)N2Cc1ccco1` (configuration not stated), the half-maximal activity concentration (AC50) is 2.82 µM (active).
Consider `O=C1OC(=O)[C@@H]2[C@@H]1[C@@H]1CC[C@H]2O1`, for which the activity, negative = inhibition result was “inactive”.
Same read-out and setting: then `N#C/C(=C\c1ccc(O)c(O)c1)C(=O)NCCCNC(=O)/C(C#N)=C/c1ccc(O)c(O)c1`, with “inactive”.
For `COc1ccc2[nH]c3c(c2c1)CCNC3`, the activity, negative = inhibition result was “inactive”.
The same measure, in the same setting: then `N[C@H](CCl)C(=O)O`, with “inactive”.
Same read-out and setting: then `OC(c1ccccc1)(c1ccccc1)C1CCCN1` (configuration not stated), with “inactive”; and `COc1ccccc1CC1C(=O)C2CCN1CC2` (configuration not stated), with “inactive”.
On to `COc1ccc(C[C@@H]2NC[C@H](O)[C@@H]2OC(C)=O)cc1`, for which the activity, negative = inhibition entry was “inactive”.
The same measure, in the same setting: then `C=CCN1C[C@H](C)N([C@H](c2ccc(C(=O)N(CC)CC)cc2)c2cccc(OC)c2)C[C@H]1C`, with “inactive”; and `CCCN(CCC)C1Cc2cc(OC)c(OC)cc2C1`, with “inactive”; and `C[C@@]12CC[C@@H]3[C@H](CCC4=CC(=O)CC[C@]43C)[C@@H]1CC[C@@H]2C(=O)COS(=O)(=O)c1ccc(Br)cc1`, with -18.3% [at 11.4 µM].
Consider `N[C@H](CP(=O)(O)O)C(=O)O`, for which the activity, negative = inhibition entry is “inactive”.
Same read-out and setting: then `CN(C)c1ccc(NC(=O)CN2C(=O)CN=C(c3ccccc3)c3ccccc32)cc1`, with “inactive”.
Consider `COC(=O)Nc1nc2ccc(C(=O)c3cccs3)cc2[nH]1`, for which the activity, negative = inhibition entry is “inactive”.
For `CN1C(=O)C(=Cc2ccccc2Oc2ccc(Cl)c(F)c2)C(=O)N(C)C1=O`, the AC50 is 6.31 µM (active).
Turning to `O=C(Oc1ccccc1)N1CCC2(CCN(Cc3ccncc3)CC2)CC1`, the AC50 is 3.98 µM (active).
Take `C=CCN1CC[C@]23c4c5ccc(O)c4O[C@@H]2/C(=N/NC(=O)c2ccccc2)CC[C@@]3(O)[C@H]1C5`: the activity, negative = inhibition result was “inactive”.
Still for that read-out and setting: in the case of `Clc1ccc(C2=CCC[C@H]3CC[C@@H]2N3)cn1` it was “inactive”.
The same measure, in the same setting: then `O=C(O)CP(=O)(O)c1ccc(Cl)cc1`, with “inactive”; and `CCCN1CCC[C@H](c2cccc(O)c2)C1`, with “inactive”.
In the case of `CCN1C[C@@]2(COC)[C@H]3[C@@H](OC)[C@H]4C1[C@@]3([C@H](OC)C[C@@H]2O)[C@H]1C[C@@]2(O)[C@@H](OC(=O)c3ccccc3)[C@@H]1[C@@]4(OC(C)=O)[C@H](O)[C@@H]2OC`, the activity, negative = inhibition result was “inactive”.
On the same count and under the same terms, in the case of `Nc1ccccc1O.O.O=C(O)[C@H]1[O][Sb][O][C@H]1C(=O)O` it was 14.2% [at 11.4 µM].
Turning to `CC(C)CN1CC2(CCN(C(=O)Oc3ccccc3)CC2)C1`, the activity, negative = inhibition entry is “inactive”.
The same measure, in the same setting: in the case of `O=c1cc(-c2ccc(O)cc2)oc2c([C@H]3O[C@@H](CO)[C@@H](O)[C@@H](O)[C@@H]3O)c(O)cc(O)c12` it was “inactive”.
On to `COc1cc2c3cc1Oc1cc(ccc1O)C[C@@H]1c4c(cc(OC)c(O)c4Oc4cccc(c4)C[C@H]3N(C)CC2)CC[N+]1(C)C`, for which the activity, negative = inhibition was -0.825% [at 25.6 µM].
`N#CC(C#N)=Cc1ccc(O)c(O)c1`: the AC50 is 7.94 µM (active).
As for `O=C1CS[C@@H](c2ccccc2Cl)c2cc(Cl)ccc2N1`, the half-maximal activity concentration (AC50) is 15.8 µM (active).
`Clc1cncc(N2CCNCC2)n1`: the half-maximal activity concentration (AC50) was 2 µM (active).
On to `N[C@@H](Cc1ccccc1)P(=O)(O)O`, for which the activity, negative = inhibition is -8.88% [at 11.4 µM].
The same measure, in the same setting: then `c1ccc2c(c1)-c1ccccc1C2N1CC2CCC(CC2)C1`, with -14.3% [at 11.4 µM]; and `CC(=O)OCC(=O)[C@@H]1CC[C@H]2[C@H]3CC[C@H]4C[C@@H](O)CC[C@]4(C)[C@@H]3C(=O)C[C@@]12C`, with -29% [at 25.6 µM]; and `C[N+]1([O-])[C@H]2CC[C@H]1CC(OC(=O)[C@@H](CO)c1ccccc1)C2` (some centres not stated), with 3.51% [at 11.4 µM].
Still for that read-out and setting: then `CN1C(=O)CCS(=O)(=O)[C@@H]1c1ccc(Cl)cc1`, with 8.83% [at 25.6 µM].
On the same count and under the same terms, in the case of `O=C(c1cc2cc3ccc(Cl)cc3nc2o1)N1CCC2(CC1)OCCO2` it was “inactive”.
In the case of `O=[N+]([O-])c1ccc(S(=O)(=O)Cc2ccccc2)c([N+](=O)[O-])c1`, the AC50 was 3.16 µM (active).
For the molecule `CN1CCN(c2ccc3ccccc3n2)CC1`, the activity, negative = inhibition entry was “inactive”.
In the case of `CCOC(=O)Cn1cc(C(=O)c2ccccc2F)c2ccccc21`, the AC50 was 7.08 µM (active).
As for `CN1CC[C@@]2(CCCN(C(=O)Oc3ccccc3)C2)C1`, the activity, negative = inhibition result was “inactive”.
Same read-out and setting: in the case of `C[N+]1(C)[C@@H]2CC[C@H]1CC(OC(=O)[C@@H](CO)c1ccccc1)C2` (some centres not stated) it was “inactive”; in that of `Clc1cc(I)cc(Cl)c1NC1=NCCN1`, “inactive”.
In the case of `COC(=O)[C@@H]1[C@@H](O)[C@@]2(O)c3c(OC)cc(OC)cc3O[C@@]2(c2ccc(OC)cc2)[C@H]1c1ccccc1`, the activity, negative = inhibition was -21.1% [at 11.4 µM].
On the same count and under the same terms, then `C[Se]C[C@@H](N)C(=O)O`, with “inactive”; and `CNCCc1c[nH]c2ccc(O)cc12`, with “inactive”.
With `NC(N)=NC(=O)c1nc(Cl)c(N)nc1N`, the activity, negative = inhibition entry is “inactive”.
Turning to `COc1ccc2c(c1)CCC1[C@@H]2CCC2(C)[C@@H](NCCCCCCN3C(=O)C=CC3=O)CC[C@@H]12` (some centres not stated), the activity, negative = inhibition result is “inactive”.
Turning to `CC(C)(C)c1cc(C=C(C#N)C#N)cc(C(C)(C)C)c1O`, the AC50 was 0.0316 µM (active).
For `COCCCN1CCN(c2nnc3n2-c2sc(Br)cc2C(c2ccccc2Cl)=NC3)CC1`, the half-maximal activity concentration (AC50) was 12.6 µM (active).
`O=C1CC[C@@]2(O)[C@H]3Cc4ccc(O)c5c4[C@@]2(CCN3CC2CC2)[C@@H]1O5`: the activity, negative = inhibition entry was “inactive”.
On the same count and under the same terms, then `COc1ccccc1N1CCNCC1`, with “inactive”.
Still for that read-out and setting: then `Clc1ccc([C@@H](OCCN2CCCCC2)c2ccccc2)cc1`, with “inactive”; and `COc1cc2cc(c1Cl)N(C)C(=O)C[C@H](OC(=O)C(C)C)[C@]1(C)O[C@@H]1[C@@H](C)[C@H]1C[C@](O)(NC(=O)O1)[C@@H](OC)/C=C\C=C(\C)C2`, with 8.76% [at 11.4 µM].
On the same count and under the same terms, in the case of `CCOC(=O)c1ncn2c1CN(C)C(=O)c1cc(F)ccc1-2` it was “inactive”.
With `CN1C(=O)C(=Cc2ccc(N3CCCCCC3)o2)C(=O)N(C)C1=S`, the AC50 was 7.94 µM (active).
In the case of `CCOC(=O)c1[nH]c(C)c(C(=O)N2CCC3(CC2)OCCO3)c1C`, the AC50 is 20 µM (active).
Turning to `N[C@@H](Cn1oc(=O)[nH]c1=O)C(=O)O`, the activity, negative = inhibition result was “inactive”.
The same measure, in the same setting: in the case of `CN1CC[C@@]2(CCCN(C(=O)c3csnn3)C2)C1` it was “inactive”; in that of `O=[N+]([O-])c1ccc2nc(N3CCNCC3)ccc2c1`, “inactive”.
With `C=C[C@]12CN(C)[C@H]3C1[C@@]1(C(=O)Nc4ccccc41)[C@H]1C[C@H]2[C@H]3CO1`, the activity, negative = inhibition result is “inactive”.
Take `C[C@@]12CC[C@@H]3c4ccc(O)cc4C[C@H](CCCCCCCCCS(=O)CCCC(F)(F)C(F)(F)F)[C@H]3[C@@H]1CC[C@@H]2O` (some centres not stated): the activity, negative = inhibition entry is “inactive”.
Same read-out and setting: then `CCCC[N+]1(C)[C@@H]2CC(OC(=O)[C@@H](CO)c3ccccc3)C[C@H]1[C@H]1O[C@H]12` (some centres not stated), with “inactive”.
Same read-out and setting: in the case of `C[C@H](CCC(=O)O)[C@H]1CC[C@]2(C)[C@@H]3C(=O)C[C@H]4C(C)(C)[C@@H](O)CC[C@]4(C)[C@H]3C(=O)C[C@@]12C` it was -0.996% [at 11.4 µM].
For `CN=C(NC#N)NCCSCc1nc[nH]c1C`, the activity, negative = inhibition result is “inactive”.
As to `CCC1C(=O)OCC1Cc1cncn1C` (configuration not stated), the AC50 was 15.8 µM (active).
With `O=C1C[C@@H](c2ccc(O)cc2)Oc2cc(O)cc(O)c21`, the activity, negative = inhibition result is “inactive”.
On the same count and under the same terms, in the case of `CC12CN3CC(C)(CN(C1)C31CCSCC1)C2=O` it was “inactive”.
With `O=C(Nc1ccc(Cl)cc1)Nc1nccs1`, the AC50 was 17.8 µM (active).
As to `COc1ccc2[nH]cc(C3=CCNCC3)c2c1`, the activity, negative = inhibition entry was “inactive”.
On the same count and under the same terms, in the case of `CCCN[C@@H]1CCc2c(OC)cccc2[C@@H]1C` it was “inactive”; in that of `CN1[C@@H](C[C@@H](O)c2ccccc2)CCC[C@@H]1C[C@H](O)c1ccccc1`, -7.42% [at 25.6 µM]; in that of `CCOC(=O)c1ncn2c1[C@H]1CCCN1C(=O)c1cc(OC)ccc1-2`, “inactive”.
With `COC(=O)c1cc2c(cn1)[nH]c1ccccc12`, the activity, negative = inhibition entry is “inactive”.
Still for that read-out and setting: then `C#C[C@@]1(O)CC[C@@H]2[C@@H]3CCC4=CC(=O)CC[C@@]4(C)[C@H]3CC[C@]21C`, with “inactive”.
`CCCCCCCC/C=C\CCCCCCCC(N)=O`: the activity, negative = inhibition entry is “inactive”.
Same read-out and setting: then `NCCc1ccc(O)cc1`, with “inactive”.
Still for that read-out and setting: in the case of `NCCc1c[nH]c2ccccc12` it was “inactive”.
Still for that read-out and setting: then `CN(CCc1ccc(Cl)c(Cl)c1)[C@H]1CCCC[C@H]1N1CCCC1`, with “inactive”; and `O=C(OC1CCN(CCCl)CC1)C(c1ccccc1)c1ccccc1`, with “inactive”.
With `Cc1ccc(NC(=[OH+])c2cc3ccccc3cc2O)c(C)c1.Cc1ccc(NC(=[OH+])c2cc3ccccc3cc2O)c(C)c1.[Ni]`, the concentration at half-maximal activity (AC50) is 3.16 µM (active).
Take `CCCN(CCC)[C@@H]1CCc2ccc(O)cc2C1`: the activity, negative = inhibition result was “inactive”.
On the same count and under the same terms, in the case of `N[C@H](Cc1ccc2oc3cc(=O)c4ccccc4c-3nc2c1)C(=O)O` it was -13.7% [at 11.4 µM].
Take `C[As+](C)(c1ccc(Br)c([N+](=O)[O-])c1)c1ccc(Br)c([N+](=O)[O-])c1.O=[N+]([O-])O`: the activity, negative = inhibition was 1.81% [at 11.4 µM].
Regarding `C=C(C)CN1CC[C@@]23c4c5ccc(O)c4O[C@H]2c2[nH]c4ccccc4c2C[C@]3(O)[C@@H]1C5`, the activity, negative = inhibition result was “inactive”.
Still for that read-out and setting: then `O=c1[nH]c(=O)n(CCc2ccc(F)cc2)c(O)c1C=NCCCN1CCOCC1`, with “inactive”.
The same measure, in the same setting: then `NNC(=O)c1ccc(O)cc1`, with “inactive”.
